Measurements reported in ChEMBL document CHEMBL1201862, “PubChem BioAssay data set” (2004).
The campaign covered roughly 220,000 compounds. About 2,400 (1.1%) were called active. Inconclusive results (about 7%) are left out. The rule behind the calls is not given here. The sample as a whole holds a higher share of actives than the screen did.

Biological target: Huntingtin (Homo sapiens) (UniProt P42858)
Test: qHTS Multiplex Assay to Identify Dual Action Probes in a Cell Model of Huntington: Aggregate Formation (GFP). [Related pubchem assays: 1482, 1471 ]
Type: functional

Huntingtin (Homo sapiens), sequence (P42858 whole entry): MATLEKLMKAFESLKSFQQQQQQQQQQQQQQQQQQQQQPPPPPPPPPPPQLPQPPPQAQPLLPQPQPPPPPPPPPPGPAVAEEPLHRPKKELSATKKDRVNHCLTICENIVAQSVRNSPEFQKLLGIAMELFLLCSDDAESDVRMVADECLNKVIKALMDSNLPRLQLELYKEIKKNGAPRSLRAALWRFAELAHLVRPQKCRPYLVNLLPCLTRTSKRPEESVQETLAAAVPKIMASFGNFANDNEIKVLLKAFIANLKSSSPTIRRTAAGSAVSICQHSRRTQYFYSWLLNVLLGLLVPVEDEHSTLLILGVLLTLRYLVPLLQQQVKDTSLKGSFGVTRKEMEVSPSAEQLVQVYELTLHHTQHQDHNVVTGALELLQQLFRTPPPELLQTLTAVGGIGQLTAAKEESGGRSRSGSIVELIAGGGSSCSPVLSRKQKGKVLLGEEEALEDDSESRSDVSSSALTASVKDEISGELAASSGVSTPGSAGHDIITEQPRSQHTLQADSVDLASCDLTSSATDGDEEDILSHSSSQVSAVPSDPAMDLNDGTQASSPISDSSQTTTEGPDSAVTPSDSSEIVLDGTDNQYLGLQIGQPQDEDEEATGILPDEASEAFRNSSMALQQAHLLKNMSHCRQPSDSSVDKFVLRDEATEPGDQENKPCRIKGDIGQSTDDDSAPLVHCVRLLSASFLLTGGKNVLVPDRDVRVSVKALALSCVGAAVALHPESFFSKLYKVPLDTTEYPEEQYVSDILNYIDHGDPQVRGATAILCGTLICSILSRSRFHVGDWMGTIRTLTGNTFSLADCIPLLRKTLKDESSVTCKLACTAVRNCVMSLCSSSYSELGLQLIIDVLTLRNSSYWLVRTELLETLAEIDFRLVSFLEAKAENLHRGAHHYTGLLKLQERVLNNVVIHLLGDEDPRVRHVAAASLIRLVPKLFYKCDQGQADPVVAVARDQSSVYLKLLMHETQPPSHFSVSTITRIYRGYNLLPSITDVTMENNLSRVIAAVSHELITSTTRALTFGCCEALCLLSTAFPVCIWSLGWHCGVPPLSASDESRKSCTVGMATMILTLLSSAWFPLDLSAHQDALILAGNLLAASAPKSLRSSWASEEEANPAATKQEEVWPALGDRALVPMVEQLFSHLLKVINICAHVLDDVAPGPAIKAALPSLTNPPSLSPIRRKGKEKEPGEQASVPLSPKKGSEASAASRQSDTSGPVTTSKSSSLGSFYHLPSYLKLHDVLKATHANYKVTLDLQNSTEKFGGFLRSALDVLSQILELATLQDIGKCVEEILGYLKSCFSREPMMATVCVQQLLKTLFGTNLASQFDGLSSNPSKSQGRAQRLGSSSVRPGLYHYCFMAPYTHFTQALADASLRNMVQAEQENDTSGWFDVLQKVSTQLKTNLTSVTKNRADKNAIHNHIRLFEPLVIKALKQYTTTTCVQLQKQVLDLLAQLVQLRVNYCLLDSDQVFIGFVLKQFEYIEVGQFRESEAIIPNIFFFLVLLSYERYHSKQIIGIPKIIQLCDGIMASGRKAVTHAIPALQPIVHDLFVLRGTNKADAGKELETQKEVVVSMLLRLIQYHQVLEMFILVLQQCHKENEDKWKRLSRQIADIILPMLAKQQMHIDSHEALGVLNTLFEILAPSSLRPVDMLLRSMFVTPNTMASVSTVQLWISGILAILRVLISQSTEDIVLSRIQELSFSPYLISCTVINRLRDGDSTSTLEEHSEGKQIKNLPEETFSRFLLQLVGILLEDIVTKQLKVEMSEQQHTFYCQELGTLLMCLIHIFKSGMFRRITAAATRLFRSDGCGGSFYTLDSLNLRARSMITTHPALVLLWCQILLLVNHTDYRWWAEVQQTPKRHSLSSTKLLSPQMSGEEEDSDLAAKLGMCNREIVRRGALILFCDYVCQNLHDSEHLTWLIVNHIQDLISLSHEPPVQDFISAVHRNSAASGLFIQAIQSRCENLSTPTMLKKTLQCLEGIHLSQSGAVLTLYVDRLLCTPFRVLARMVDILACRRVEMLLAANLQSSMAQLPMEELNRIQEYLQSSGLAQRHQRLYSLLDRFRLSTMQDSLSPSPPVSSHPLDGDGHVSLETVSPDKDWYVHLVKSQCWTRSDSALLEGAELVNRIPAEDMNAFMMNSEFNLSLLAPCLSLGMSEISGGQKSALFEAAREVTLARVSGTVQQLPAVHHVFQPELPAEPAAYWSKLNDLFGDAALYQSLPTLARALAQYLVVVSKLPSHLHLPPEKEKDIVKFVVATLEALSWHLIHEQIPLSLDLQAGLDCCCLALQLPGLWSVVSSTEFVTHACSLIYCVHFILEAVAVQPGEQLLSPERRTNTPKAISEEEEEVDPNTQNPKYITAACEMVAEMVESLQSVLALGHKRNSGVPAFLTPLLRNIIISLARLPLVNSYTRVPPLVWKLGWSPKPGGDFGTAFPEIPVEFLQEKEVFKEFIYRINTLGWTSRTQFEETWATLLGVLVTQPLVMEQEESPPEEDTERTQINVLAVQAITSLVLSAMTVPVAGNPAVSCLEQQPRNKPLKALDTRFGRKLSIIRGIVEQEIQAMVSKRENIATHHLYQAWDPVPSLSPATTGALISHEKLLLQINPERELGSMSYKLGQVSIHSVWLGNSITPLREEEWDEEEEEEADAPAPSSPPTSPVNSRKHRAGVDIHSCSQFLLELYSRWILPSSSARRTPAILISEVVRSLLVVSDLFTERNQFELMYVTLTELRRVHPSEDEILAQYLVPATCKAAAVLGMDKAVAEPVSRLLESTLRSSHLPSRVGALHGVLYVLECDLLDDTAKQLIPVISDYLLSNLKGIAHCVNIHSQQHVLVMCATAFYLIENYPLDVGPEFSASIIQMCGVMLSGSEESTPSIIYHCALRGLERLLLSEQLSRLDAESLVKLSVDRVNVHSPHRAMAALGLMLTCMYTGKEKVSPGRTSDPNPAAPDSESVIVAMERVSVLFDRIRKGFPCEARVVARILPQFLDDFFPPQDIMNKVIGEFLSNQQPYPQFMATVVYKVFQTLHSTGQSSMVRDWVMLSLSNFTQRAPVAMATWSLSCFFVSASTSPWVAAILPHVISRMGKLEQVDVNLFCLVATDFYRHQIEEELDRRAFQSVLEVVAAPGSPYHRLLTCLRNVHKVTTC

Potency, active:
CCOC(=O)c1c(NC(=O)C2=C(C)N=C(S)NC2c2ccc(F)cc2)sc(C)c1C (stereo not drawn) 112 µM
O=C(c1nc2nc(-c3ccccc3)cc(C(F)(F)F)n2n1)N1CCOCC1 112 µM
CCOC(=O)Cn1c(-c2ccccn2)nc2ccccc21 224 µM
Cc1nnc2sc(SCc3ccc(Cl)cc3)nn2c1=O 891 µM
O=C1C2C3C=CC(C3)C2C(=O)N1CCCO (stereo not drawn) 89.1 µM
CCOC(=O)c1ccc(N2CN(CCc3ccccc3)CN=C2S)cc1 112 µM
CCOc1ccc(S(=O)(=O)n2ccc(C)n2)c2ccccc12 56.2 µM
CN(C)CCN(C(=O)c1ccc(S(=O)(=O)N(C)C)cc1)c1nc2cc3c(cc2s1)OCCO3 141 µM
